# Laboratory results as given in publication PMC7862700, “An all-to-all approach to the identification of sequence-specific readers for epigenetic DNA modifications on cytosine”.
# What was measured:
# Assay in all cases: DAPPL (digital affinity profiling via proximity ligation, sequencing); 10 mM Tris-HCl pH 7.5, 50 mM NaCl, 1 mM DTT, 4% glycerol, room temperature, 30 min; GST-TFs on glutathione beads, 16-mer random dsDNA library, 0.1% formaldehyde crosslink after washing; high values mean tight binding
# Conditions in all cases: protein: recombinant; tags: N-terminal GST; dsDNA, one strand shown
# [1] = target: T1, ETV2 (Homo sapiens, UniProt O00321 1-342)
# T1 sequence: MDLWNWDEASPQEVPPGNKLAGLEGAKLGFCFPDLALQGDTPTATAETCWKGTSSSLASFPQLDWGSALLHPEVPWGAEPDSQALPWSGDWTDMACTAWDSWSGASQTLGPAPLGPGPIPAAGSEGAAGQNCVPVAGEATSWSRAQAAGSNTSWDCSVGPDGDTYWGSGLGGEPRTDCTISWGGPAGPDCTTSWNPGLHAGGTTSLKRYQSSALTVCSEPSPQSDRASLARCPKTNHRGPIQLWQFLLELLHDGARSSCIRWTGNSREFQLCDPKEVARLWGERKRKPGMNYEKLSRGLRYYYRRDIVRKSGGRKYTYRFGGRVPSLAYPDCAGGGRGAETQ
# Outline: (§1)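 A tag-only sample was pooled with DNA-barcoded human transcription factors that had been expressed in yeast as GST fusions and captured on glutathione beads. The pools were incubated for 30 min at room temperature with 200 nmole of a random double-stranded 16-mer DNA library in Tris/NaCl/DTT/glycerol buffer, then washed, crosslinked with 0.1% formaldehyde, proximity-ligated (BsaI/T4 ligase, 1 h, 37 °C), PCR-amplified and sequenced on an Illumina NextSeq500. Binding signal is each hexamer's read frequency for a factor divided by its frequency for the tag-only sample.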
# [2] = target: T2, ELF3 (Homo sapiens, UniProt P78545 1-371)
# T2 sequence: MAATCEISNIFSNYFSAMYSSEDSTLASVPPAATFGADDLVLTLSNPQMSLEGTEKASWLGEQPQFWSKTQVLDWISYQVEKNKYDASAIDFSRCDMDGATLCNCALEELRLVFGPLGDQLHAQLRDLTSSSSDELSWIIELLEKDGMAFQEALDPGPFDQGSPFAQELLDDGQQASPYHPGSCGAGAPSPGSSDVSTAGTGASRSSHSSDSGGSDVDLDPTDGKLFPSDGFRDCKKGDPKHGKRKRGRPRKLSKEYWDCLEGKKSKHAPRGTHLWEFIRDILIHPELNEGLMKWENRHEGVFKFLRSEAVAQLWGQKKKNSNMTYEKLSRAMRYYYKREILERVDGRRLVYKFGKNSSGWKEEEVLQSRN
# Outline: as §1
# [3] = target: ETV1 (Homo sapiens, UniProt P50549 1-477)
# Sequence of ETV1 (P50549 whole entry): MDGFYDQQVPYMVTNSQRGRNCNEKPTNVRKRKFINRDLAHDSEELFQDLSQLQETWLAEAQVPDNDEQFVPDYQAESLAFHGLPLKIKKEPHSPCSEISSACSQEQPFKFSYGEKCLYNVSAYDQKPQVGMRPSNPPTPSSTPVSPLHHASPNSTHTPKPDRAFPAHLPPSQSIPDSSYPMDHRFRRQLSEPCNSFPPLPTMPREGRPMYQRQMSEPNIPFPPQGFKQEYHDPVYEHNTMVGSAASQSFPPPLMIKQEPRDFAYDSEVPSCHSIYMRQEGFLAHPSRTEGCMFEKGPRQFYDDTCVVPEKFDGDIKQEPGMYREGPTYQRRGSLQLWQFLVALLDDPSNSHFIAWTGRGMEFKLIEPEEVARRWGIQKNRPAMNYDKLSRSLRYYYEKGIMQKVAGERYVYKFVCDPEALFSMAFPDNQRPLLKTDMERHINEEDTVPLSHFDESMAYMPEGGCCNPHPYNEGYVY
# Outline: as §1
# [4] = target: T3, ERF (Homo sapiens, UniProt P50548 1-548)
# T3 sequence: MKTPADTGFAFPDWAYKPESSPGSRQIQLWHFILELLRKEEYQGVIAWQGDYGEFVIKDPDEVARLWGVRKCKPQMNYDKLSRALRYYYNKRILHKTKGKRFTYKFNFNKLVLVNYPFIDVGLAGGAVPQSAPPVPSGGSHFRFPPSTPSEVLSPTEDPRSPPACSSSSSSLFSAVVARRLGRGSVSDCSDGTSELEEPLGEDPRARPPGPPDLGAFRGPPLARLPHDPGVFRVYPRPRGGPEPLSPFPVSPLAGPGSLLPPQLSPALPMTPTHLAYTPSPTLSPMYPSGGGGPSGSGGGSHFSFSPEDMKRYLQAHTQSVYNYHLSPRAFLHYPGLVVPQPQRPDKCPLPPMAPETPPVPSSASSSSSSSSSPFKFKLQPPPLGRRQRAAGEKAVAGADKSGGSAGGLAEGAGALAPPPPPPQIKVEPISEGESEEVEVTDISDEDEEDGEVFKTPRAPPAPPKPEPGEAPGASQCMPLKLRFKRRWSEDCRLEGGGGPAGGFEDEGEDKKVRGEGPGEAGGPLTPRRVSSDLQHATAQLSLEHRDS
# Outline: as §1
# [5] = target: T4, ETV3L (Homo sapiens, UniProt Q6ZN32 1-361)
# T4 sequence: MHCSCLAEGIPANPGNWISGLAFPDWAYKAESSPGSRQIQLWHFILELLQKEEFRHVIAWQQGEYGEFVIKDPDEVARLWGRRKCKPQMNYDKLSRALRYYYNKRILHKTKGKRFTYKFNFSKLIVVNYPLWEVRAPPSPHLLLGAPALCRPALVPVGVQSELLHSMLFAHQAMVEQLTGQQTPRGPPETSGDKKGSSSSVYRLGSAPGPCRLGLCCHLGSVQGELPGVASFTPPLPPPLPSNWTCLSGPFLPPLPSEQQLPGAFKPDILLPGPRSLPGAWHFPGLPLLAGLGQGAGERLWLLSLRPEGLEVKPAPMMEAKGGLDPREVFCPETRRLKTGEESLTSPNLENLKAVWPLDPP
# Outline: as §1
# [6] = target: T5, ETS2 (Homo sapiens, UniProt P15036 1-469)
# T5 sequence: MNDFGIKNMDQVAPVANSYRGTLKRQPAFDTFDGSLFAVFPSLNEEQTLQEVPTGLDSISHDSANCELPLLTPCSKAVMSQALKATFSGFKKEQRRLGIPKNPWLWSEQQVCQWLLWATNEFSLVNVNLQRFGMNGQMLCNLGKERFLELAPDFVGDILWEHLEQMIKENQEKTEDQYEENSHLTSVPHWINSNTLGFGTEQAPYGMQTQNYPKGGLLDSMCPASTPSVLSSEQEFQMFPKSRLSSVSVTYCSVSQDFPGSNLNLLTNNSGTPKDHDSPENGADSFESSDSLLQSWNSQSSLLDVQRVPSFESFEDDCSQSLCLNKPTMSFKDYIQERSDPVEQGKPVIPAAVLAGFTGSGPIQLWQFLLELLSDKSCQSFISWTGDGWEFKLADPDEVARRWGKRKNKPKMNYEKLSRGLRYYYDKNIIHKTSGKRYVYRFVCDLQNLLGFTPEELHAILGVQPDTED
# Outline: as §1
# [7] = target: T6, SPDEF (Homo sapiens, UniProt O95238 1-335)
# T6 sequence: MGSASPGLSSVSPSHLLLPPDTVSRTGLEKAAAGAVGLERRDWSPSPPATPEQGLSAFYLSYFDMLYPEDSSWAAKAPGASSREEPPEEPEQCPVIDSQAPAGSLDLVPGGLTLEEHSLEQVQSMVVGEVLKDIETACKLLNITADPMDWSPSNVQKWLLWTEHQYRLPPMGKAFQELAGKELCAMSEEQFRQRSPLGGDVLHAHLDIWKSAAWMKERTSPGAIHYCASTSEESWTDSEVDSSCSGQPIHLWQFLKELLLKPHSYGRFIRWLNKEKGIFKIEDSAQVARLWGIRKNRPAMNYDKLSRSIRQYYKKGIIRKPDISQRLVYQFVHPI
# Outline: as §1
# [8] = target: T7, ETV7 (Homo sapiens, UniProt Q9Y603 1-341)
# T7 sequence: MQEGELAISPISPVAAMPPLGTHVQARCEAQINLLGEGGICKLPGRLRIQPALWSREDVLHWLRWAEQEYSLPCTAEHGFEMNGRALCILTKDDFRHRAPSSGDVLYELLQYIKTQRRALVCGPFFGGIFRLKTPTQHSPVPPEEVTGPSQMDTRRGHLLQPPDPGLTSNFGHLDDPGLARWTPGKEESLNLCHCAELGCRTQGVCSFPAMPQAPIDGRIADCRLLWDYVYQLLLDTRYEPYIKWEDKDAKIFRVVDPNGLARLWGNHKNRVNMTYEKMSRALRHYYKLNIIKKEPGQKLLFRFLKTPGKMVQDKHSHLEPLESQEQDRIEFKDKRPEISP
# Outline: as §1
# [9] = target: T8, ETV3 (Homo sapiens, UniProt P41162-2 1-143)
# T8 sequence: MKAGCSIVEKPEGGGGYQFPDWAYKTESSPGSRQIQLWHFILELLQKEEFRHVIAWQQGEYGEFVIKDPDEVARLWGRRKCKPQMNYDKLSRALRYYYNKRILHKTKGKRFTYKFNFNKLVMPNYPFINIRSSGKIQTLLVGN
# Outline: as §1
# [10] = target: ETV6 (Homo sapiens, UniProt P41212 1-452)
# Sequence of ETV6 (P41212 whole entry): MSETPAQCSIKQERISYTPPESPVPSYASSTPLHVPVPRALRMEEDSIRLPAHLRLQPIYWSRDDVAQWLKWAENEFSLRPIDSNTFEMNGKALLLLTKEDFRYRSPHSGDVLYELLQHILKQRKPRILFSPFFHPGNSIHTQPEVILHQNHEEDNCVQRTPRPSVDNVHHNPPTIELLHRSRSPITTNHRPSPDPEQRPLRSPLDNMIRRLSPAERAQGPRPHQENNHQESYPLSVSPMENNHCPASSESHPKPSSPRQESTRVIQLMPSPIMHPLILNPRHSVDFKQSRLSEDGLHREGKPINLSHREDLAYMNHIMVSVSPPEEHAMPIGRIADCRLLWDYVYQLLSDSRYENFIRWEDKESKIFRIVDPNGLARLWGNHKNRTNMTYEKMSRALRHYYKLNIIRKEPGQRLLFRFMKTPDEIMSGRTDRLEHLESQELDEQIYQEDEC
# Outline: as §1
sequence,measurement,setting,value
ACCATT,binding signal,[1],"1.26 fold enrichment (6-mer frequency, TF over GST control)"
same,binding signal,[2],"1.17 fold enrichment (6-mer frequency, TF over GST control)"
same,binding signal,[3],"1.14 fold enrichment (6-mer frequency, TF over GST control)"
same,binding signal,[4],"1.03 fold enrichment (6-mer frequency, TF over GST control)"
same,binding signal,[5],"1.16 fold enrichment (6-mer frequency, TF over GST control)"
same,binding signal,[6],"1.15 fold enrichment (6-mer frequency, TF over GST control)"
same,binding signal,[7],"1 fold enrichment (6-mer frequency, TF over GST control)"
same,binding signal,[8],"1.11 fold enrichment (6-mer frequency, TF over GST control)"
same,binding signal,[9],"1.1 fold enrichment (6-mer frequency, TF over GST control)"
same,binding signal,[10],"1.14 fold enrichment (6-mer frequency, TF over GST control)"
